This note sets out measurements from article PMC7862700, “An all-to-all approach to the identification of sequence-specific readers for epigenetic DNA modifications on cytosine”.

Holding throughout (experiment): DAPPL (digital affinity profiling via proximity ligation, sequencing); 10 mM Tris-HCl pH 7.5, 50 mM NaCl, 1 mM DTT, 4% glycerol, room temperature, 30 min; GST-TFs on glutathione beads, 16-mer random dsDNA library, 0.1% formaldehyde crosslink after washing; high values mean tight binding
One assay deals with T1, FLI1 (Homo sapiens, UniProt Q01543 1-452).
T1 sequence: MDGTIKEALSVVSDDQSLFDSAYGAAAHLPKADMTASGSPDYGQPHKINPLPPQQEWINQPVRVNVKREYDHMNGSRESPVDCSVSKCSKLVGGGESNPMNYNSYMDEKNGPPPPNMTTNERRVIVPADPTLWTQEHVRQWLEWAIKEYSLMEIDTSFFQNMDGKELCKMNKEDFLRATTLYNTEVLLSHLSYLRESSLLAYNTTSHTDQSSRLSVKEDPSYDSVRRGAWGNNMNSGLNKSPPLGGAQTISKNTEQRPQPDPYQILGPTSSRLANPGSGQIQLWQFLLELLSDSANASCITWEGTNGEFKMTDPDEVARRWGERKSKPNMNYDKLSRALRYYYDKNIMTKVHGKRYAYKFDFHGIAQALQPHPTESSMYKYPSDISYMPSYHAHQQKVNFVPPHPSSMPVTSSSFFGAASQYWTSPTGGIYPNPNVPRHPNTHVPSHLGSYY
Conditions: protein: recombinant; tags: N-terminal GST; dsDNA, one strand shown. Put shortly: (§1)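 Pools were built from human transcription factors expressed in yeast as GST fusions, captured on glutathione beads and DNA-barcoded, along with a tag-only sample. Incubation with 200 nmole of a 16-mer random double-stranded DNA library lasted 30 min at room temperature in Tris/NaCl/DTT/glycerol buffer, and was followed by washing, 0.1% formaldehyde crosslinking, proximity ligation, PCR amplification and Illumina NextSeq500 sequencing. Binding signal is the quotient of each hexamer's read frequency for a factor and its frequency for the tag-only sample.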

Another assay concerns the target T2, ELK1 (Homo sapiens, UniProt P19419 1-428).
T2 sequence: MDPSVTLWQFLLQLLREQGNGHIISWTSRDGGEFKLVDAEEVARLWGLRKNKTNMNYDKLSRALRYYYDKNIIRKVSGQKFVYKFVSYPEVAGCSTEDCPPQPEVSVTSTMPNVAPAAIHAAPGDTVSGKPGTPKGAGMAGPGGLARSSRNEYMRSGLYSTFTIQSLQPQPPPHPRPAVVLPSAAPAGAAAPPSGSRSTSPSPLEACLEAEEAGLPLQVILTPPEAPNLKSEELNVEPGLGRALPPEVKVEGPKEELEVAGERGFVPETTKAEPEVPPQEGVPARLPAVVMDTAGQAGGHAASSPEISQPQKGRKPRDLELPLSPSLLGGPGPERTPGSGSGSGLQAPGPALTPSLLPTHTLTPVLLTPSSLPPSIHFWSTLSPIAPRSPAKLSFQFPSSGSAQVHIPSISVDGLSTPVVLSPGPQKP
Conditions: protein: recombinant; tags: N-terminal GST; dsDNA, one strand shown. The procedure, abridged: as §1

In the next assay the target is T3, GABPA (Homo sapiens, UniProt Q06546 1-454).
T3 sequence: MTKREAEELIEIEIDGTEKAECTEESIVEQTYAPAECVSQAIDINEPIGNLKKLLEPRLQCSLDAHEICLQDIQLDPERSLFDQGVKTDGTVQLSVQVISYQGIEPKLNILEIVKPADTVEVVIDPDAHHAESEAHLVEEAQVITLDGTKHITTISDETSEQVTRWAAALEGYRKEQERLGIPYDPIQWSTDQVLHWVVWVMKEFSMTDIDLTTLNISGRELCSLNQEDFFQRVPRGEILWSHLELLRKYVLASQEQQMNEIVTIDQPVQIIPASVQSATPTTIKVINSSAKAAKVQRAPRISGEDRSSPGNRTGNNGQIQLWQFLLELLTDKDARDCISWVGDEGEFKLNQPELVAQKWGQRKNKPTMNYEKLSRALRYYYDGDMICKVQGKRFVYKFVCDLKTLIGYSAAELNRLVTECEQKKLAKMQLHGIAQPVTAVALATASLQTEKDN
Conditions: protein: recombinant; tags: N-terminal GST; dsDNA, one strand shown. Put shortly:
as §1

The next assay concerns the target T4, ERG (Homo sapiens, UniProt P11308 1-479).
T4 sequence: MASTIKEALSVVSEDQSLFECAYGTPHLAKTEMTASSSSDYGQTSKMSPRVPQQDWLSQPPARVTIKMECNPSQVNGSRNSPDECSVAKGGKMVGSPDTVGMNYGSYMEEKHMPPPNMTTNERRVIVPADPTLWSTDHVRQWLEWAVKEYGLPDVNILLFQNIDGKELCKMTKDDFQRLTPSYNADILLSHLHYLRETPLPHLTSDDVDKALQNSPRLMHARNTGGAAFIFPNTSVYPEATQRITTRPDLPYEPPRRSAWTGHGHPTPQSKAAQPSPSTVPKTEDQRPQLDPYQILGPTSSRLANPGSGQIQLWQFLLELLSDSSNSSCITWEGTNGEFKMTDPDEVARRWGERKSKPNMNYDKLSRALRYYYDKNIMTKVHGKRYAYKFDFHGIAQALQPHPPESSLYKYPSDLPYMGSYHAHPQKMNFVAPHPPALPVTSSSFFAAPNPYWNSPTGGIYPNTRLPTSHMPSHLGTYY
To be noted: protein: recombinant; tags: N-terminal GST; dsDNA, one strand shown. Put shortly:
as §1

The target in the next assay is ELF1 (Homo sapiens, UniProt P32519 1-619). Conditions: protein: recombinant; tags: N-terminal GST; dsDNA, one strand shown. The procedure, abridged: as §1
Sequence of ELF1 (P32519 whole entry): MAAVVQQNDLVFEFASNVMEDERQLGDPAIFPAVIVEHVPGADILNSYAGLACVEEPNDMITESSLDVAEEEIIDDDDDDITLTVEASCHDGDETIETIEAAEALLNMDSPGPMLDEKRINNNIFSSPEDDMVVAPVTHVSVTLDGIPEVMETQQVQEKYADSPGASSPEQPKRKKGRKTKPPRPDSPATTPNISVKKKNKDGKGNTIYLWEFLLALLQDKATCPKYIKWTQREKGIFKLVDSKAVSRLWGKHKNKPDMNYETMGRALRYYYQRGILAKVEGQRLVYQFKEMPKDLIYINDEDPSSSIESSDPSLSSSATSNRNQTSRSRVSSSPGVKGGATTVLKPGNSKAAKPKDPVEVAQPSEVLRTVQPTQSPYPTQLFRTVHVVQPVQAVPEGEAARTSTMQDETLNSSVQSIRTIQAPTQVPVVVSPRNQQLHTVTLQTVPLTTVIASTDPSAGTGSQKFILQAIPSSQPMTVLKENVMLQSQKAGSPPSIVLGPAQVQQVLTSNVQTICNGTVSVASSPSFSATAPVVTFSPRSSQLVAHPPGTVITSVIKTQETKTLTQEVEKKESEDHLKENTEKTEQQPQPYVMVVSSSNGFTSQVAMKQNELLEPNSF
For the next assay, the target named is T5, EHF (Homo sapiens, UniProt Q9NZC4 1-300).
T5 sequence: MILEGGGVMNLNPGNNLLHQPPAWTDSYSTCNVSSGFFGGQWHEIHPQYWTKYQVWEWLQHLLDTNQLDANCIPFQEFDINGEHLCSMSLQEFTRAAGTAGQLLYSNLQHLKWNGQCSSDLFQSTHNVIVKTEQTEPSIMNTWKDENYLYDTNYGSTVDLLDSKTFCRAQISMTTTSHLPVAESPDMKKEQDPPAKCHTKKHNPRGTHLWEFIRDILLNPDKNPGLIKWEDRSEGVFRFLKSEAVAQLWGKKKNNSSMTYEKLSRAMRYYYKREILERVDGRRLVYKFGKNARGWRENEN
Conditions: protein: recombinant; tags: N-terminal GST; dsDNA, one strand shown. Put shortly:
as §1

The target of a further assay is SPI1 (Homo sapiens, UniProt P17947 1-270). Conditions: protein: recombinant; tags: N-terminal GST; dsDNA, one strand shown. The procedure, abridged:
as §1

Another assay deals with SPIB (Homo sapiens, UniProt Q01892 1-262). Conditions: protein: recombinant; tags: N-terminal GST; dsDNA, one strand shown. The procedure, abridged: as §1
Sequence of SPIB (Q01892 whole entry): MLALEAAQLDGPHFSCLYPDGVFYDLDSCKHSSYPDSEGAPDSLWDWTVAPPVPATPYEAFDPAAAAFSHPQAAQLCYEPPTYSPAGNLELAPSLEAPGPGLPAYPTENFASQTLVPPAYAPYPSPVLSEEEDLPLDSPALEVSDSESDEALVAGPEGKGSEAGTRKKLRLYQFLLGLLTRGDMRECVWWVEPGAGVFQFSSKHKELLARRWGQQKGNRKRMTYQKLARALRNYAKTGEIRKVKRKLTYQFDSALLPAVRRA
The target in a further assay is T6, ELK3 (Homo sapiens, UniProt P41970 1-407).
T6 sequence: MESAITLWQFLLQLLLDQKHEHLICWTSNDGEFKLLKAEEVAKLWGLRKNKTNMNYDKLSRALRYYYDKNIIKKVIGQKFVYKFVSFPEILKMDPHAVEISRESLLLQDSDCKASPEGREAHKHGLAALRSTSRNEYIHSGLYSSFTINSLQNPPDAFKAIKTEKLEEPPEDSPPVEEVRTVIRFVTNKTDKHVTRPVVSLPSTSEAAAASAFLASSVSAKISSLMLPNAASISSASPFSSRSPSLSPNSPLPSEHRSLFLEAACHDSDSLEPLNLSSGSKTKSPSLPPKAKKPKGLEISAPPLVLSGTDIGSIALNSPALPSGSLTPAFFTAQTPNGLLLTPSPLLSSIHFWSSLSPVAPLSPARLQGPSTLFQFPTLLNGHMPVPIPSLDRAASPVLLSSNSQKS
To be noted: protein: recombinant; tags: N-terminal GST; dsDNA, one strand shown. The procedure, abridged:
as §1

A further assay deals with T7, FEV (Homo sapiens, UniProt Q99581 1-238).
T7 sequence: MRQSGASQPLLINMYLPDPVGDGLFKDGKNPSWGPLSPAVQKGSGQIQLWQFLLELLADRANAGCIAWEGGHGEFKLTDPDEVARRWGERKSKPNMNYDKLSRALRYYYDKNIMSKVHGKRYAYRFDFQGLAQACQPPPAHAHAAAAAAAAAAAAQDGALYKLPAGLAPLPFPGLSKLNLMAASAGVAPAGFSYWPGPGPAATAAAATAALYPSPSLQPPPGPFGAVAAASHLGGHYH
To be noted: protein: recombinant; tags: N-terminal GST; dsDNA, one strand shown. The procedure, abridged: as §1

The target in a further assay is ETV5 (Homo sapiens, UniProt P41161 1-510). Conditions: protein: recombinant; tags: N-terminal GST; dsDNA, one strand shown. Put shortly: as §1
Sequence of ETV5 (P41161 whole entry): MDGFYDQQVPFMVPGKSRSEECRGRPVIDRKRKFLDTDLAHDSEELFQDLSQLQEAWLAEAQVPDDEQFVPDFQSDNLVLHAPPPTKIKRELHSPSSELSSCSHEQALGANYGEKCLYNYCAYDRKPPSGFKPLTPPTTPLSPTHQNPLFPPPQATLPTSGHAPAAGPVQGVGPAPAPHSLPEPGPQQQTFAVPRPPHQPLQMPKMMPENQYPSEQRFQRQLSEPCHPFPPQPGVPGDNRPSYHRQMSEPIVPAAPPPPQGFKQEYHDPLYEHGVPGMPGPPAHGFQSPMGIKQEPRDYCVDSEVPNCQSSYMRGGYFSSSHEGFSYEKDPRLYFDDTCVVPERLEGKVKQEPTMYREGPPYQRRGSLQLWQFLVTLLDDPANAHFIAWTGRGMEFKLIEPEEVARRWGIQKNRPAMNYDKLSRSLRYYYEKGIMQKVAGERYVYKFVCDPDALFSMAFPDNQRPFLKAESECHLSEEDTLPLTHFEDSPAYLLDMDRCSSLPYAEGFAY
The next assay concerns the target HSF1 (Homo sapiens, UniProt Q00613 1-529). To be noted: protein: recombinant; tags: N-terminal GST; chain copies: 3; dsDNA, one strand shown. The procedure, abridged: as §1
A further assay addresses T8, SPIC (Homo sapiens, UniProt Q8N5J4 1-248).
T8 sequence: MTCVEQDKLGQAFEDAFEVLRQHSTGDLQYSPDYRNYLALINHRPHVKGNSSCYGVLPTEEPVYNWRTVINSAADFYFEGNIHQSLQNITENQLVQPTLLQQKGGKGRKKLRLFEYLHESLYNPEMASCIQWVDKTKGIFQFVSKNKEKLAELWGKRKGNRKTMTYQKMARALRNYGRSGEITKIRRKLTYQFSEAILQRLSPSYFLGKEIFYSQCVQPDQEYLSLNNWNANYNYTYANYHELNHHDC
To be noted: protein: recombinant; tags: N-terminal GST; dsDNA, one strand shown. Put shortly: as §1

In another assay the target is ELF4 (Homo sapiens, UniProt Q99607 1-663). To be noted: protein: recombinant; tags: N-terminal GST; dsDNA, one strand shown. The procedure, abridged: as §1
Sequence of ELF4 (Q99607 whole entry): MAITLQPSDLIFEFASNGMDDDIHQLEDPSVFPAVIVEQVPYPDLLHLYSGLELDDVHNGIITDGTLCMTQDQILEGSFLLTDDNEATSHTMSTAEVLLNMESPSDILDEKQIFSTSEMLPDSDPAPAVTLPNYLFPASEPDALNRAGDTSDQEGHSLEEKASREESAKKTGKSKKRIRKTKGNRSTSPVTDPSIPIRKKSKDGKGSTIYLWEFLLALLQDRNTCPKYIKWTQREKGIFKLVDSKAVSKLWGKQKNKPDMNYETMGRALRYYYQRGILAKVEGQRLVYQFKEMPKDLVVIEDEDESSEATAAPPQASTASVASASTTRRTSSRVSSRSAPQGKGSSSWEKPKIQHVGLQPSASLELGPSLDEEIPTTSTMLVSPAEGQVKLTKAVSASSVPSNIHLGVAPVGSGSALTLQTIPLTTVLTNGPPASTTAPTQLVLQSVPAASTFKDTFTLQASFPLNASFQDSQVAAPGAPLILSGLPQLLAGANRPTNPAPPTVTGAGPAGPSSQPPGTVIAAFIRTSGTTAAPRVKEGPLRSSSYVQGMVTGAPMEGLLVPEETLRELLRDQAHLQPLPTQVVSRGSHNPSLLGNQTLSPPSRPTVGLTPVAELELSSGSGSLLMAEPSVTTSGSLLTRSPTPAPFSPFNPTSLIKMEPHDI
For a further assay, the target named is T9, ELK4 (Homo sapiens, UniProt P28324-2 1-405).
T9 sequence: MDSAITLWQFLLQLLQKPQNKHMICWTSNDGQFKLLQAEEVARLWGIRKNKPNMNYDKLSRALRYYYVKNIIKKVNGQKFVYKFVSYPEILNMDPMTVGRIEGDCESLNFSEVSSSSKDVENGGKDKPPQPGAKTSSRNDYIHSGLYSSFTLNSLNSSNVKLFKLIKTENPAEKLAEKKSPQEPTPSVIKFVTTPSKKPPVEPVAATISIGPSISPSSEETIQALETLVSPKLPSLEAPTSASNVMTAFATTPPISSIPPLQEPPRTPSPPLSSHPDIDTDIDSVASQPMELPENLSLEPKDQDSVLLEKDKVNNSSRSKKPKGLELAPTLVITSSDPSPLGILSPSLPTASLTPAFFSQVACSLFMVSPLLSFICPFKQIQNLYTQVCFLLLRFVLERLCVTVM
Conditions: protein: recombinant; tags: N-terminal GST; dsDNA, one strand shown. The procedure, abridged: as §1

For the next assay, the target named is T10, ETV2 (Homo sapiens, UniProt O00321 1-342).
T10 sequence: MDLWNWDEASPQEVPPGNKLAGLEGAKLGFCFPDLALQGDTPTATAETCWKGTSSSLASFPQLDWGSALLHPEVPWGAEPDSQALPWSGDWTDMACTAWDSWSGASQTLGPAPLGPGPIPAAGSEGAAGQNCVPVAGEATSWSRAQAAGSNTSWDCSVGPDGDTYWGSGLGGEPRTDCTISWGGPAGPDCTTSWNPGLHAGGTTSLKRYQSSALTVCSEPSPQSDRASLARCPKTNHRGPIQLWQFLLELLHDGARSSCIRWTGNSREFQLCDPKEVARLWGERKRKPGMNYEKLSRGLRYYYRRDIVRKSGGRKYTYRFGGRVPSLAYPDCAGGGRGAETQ
Conditions: protein: recombinant; tags: N-terminal GST; dsDNA, one strand shown. Put shortly:
as §1

In a further assay the target is T11, ELF3 (Homo sapiens, UniProt P78545 1-371).
T11 sequence: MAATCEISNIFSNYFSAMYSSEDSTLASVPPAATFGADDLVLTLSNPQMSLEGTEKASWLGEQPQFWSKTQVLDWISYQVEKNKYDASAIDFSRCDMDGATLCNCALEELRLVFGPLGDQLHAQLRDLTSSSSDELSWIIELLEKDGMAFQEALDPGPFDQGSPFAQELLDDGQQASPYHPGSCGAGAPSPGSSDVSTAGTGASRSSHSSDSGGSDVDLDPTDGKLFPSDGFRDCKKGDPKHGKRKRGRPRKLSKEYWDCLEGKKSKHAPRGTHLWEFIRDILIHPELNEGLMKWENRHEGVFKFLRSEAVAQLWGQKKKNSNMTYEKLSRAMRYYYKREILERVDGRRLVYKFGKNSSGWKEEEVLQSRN
To be noted: protein: recombinant; tags: N-terminal GST; dsDNA, one strand shown. The procedure, abridged: as §1

The target in another assay is CRX (Homo sapiens, UniProt O43186 1-299). Conditions: protein: recombinant; tags: N-terminal GST; dsDNA, one strand shown. The procedure, abridged: as §1
Sequence of CRX (O43186 whole entry): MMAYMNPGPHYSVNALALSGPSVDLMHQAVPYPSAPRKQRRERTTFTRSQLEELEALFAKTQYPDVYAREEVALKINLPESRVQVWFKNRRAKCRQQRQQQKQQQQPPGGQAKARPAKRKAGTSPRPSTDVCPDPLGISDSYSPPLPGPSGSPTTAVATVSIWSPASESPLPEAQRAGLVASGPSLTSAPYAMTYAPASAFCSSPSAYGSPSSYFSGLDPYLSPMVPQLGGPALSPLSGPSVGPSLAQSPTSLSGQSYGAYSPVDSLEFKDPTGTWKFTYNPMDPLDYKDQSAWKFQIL
A further assay deals with ETV1 (Homo sapiens, UniProt P50549 1-477). Conditions: protein: recombinant; tags: N-terminal GST; dsDNA, one strand shown. Put shortly: as §1
Sequence of ETV1 (P50549 whole entry): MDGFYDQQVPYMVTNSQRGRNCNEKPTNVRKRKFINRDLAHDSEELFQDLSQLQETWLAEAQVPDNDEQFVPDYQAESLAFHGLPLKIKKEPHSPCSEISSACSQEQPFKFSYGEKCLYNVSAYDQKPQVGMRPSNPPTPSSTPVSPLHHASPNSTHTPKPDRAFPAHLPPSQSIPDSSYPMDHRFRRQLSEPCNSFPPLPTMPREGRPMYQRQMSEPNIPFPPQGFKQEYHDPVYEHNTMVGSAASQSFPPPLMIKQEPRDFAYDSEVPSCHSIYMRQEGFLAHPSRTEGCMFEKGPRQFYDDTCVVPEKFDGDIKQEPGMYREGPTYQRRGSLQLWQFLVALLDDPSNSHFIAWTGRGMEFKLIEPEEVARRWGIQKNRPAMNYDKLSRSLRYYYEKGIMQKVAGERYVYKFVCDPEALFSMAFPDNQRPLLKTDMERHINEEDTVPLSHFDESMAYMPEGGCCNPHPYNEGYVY

Sequence of HSF1 (Q00613 whole entry): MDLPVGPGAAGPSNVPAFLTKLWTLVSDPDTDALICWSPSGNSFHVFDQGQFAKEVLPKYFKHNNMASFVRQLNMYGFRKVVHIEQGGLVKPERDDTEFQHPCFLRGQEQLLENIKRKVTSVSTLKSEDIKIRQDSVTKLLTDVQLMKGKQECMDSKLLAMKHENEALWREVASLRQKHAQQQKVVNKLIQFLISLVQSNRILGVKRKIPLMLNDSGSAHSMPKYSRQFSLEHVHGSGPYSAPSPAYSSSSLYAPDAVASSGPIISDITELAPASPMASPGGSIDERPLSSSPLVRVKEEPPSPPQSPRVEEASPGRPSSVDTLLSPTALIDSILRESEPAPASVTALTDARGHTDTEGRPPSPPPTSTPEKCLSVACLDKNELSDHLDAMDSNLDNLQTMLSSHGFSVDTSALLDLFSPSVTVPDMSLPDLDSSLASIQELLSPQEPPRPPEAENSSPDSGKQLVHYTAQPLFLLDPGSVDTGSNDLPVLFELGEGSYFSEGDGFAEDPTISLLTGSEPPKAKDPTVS

As for TTAATC, the binding signal with FLI1 is 1.28 fold enrichment (6-mer frequency, TF over GST control); with ELK1, 1.21 fold enrichment (6-mer frequency, TF over GST control); with GABPA it was 1.2 fold enrichment (6-mer frequency, TF over GST control); in the assay with ERG, 1.17 fold enrichment (6-mer frequency, TF over GST control); with ELF1, 1.2 fold enrichment (6-mer frequency, TF over GST control); in the assay with EHF, 1.22 fold enrichment (6-mer frequency, TF over GST control). Further, the binding signal was 1.21 fold enrichment (6-mer frequency, TF over GST control) with SPI1; 1.31 fold enrichment (6-mer frequency, TF over GST control) in the assay with SPIB; 1.31 fold enrichment (6-mer frequency, TF over GST control) with ELK3; 1.19 fold enrichment (6-mer frequency, TF over GST control) with FEV; 1.23 fold enrichment (6-mer frequency, TF over GST control) in the assay with ETV5; 3.29 fold enrichment (6-mer frequency, TF over GST control) with HSF1. Also, the binding signal in the assay with SPIC was 1.19 fold enrichment (6-mer frequency, TF over GST control); with ELF4, 1.26 fold enrichment (6-mer frequency, TF over GST control); with ELK4, 1.43 fold enrichment (6-mer frequency, TF over GST control); in the assay with ETV2, 1.13 fold enrichment (6-mer frequency, TF over GST control); with ELF3, 1.27 fold enrichment (6-mer frequency, TF over GST control); with CRX it was 6.11 fold enrichment (6-mer frequency, TF over GST control). Besides, the binding signal with ETV1 was 1.33 fold enrichment (6-mer frequency, TF over GST control).
